Among all 310,000 compounds or so, about 14,000 (4.5%) showed an effect of 50% or more. Effects have a minus sign here. This is one part of a sample in which strong results are shown more often than they occur.
Molecular target: human ether-à-go-go-related gene (hERG) potassium channel (human, UniProt Q12809)
Assay: primary screen, population patch clamp on CHO cells stably expressing hERG; higher = less effect of the substance
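Also: peak tail current of the secondary pulse compared with the same well before compound.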

Chain of human ether-à-go-go-related gene (hERG) potassium channel (Q12809 whole entry, looked up): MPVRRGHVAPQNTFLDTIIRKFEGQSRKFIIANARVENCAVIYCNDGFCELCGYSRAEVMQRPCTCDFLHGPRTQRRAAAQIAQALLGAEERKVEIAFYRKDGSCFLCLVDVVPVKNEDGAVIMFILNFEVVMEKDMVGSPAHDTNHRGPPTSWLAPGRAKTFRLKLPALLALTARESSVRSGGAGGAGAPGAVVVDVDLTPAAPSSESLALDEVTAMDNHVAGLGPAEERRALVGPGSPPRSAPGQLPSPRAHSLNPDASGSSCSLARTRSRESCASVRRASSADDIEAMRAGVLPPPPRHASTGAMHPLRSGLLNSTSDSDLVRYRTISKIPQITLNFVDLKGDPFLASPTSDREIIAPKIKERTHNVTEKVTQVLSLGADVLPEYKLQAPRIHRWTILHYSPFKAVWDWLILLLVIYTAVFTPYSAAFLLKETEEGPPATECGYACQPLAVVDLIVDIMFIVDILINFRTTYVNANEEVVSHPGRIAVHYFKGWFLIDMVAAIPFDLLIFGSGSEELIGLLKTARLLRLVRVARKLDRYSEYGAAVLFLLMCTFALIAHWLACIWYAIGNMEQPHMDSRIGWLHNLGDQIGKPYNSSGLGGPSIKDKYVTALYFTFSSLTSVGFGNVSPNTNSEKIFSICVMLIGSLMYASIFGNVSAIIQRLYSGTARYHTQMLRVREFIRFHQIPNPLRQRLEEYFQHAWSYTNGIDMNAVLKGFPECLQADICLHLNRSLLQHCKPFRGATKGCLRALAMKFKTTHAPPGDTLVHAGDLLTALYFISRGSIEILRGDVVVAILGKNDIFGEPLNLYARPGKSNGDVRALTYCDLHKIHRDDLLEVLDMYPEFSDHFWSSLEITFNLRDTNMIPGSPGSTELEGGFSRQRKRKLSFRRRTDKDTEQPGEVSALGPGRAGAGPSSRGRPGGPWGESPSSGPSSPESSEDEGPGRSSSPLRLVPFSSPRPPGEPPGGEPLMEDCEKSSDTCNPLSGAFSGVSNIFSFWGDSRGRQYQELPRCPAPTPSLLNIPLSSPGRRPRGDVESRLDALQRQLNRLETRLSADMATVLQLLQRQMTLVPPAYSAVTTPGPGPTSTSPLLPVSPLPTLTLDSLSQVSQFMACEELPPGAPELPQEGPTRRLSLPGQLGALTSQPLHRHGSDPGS

SMILES	hERG current change (%, negative = inhibition) at 10uM
Cl.FC(F)(F)c1ccc2c(c1)N(CCCN1CCN(CCCl)CC1)c1ccccc1S2	-8.34%
CCOC(=O)c1c(C)n(C)c2ccc(O)c(CN3CCC(C)CC3)c12	-23.2%
Cc1cccc2cc(C#N)c(N3CCN(C)CC3)nc12	-46%
O=C(c1ccc(O)cc1)c1ccc(C(=O)O)c(C(=O)O)c1	23.2%
COc1ccc(/C=N/NC(=O)c2ccn[nH]2)cc1CN1CCOCC1	-14.8%
Nc1cc(-c2cccc(Br)c2)nn1Cc1ccccc1	-17.2%
N#Cc1ccc(CSc2nnc(-c3c[nH]c4ccccc34)n2-c2ccccc2)cc1	5.38%
Cc1cc(=O)oc(C)c1C(=O)N[C@@H]1CCCCNC1=O	7.72%
Cc1cc(C)c2c(n1)SCC(=O)N2CC(=O)Nc1cc(F)ccc1F	-7.16%
O=C(NCc1ccccn1)c1cc(-c2ccccc2)nc2ccccc12	-25.2%
S=C(NCC1CCCO1)Nc1ccccc1 (stereo not shown)	25.5%
COc1ccc(C(=O)C2CCCN(C(=O)c3ccc(F)cc3)C2)cc1OC (stereo not shown)	-3.95%
COc1ccccc1NC(=S)N(Cc1cccnc1)Cc1ccco1	-33.6%
CCOC(=O)N1CCC(N2Cc3cccc(C(=O)Nc4cc(F)ccc4F)c3C2=O)CC1	-23.1%
O=C(Cn1c(=O)n(Cc2ccc(F)cc2)c(=O)c2ccccc21)NCC1CCCO1 (stereo not shown)	-2.66%
COC(=O)[C@H](CCSC)NC(=O)NCc1cccs1	20.6%
C/C(=C\c1ccccc1)C(=O)N1CCN(Cc2ccc3c(c2)OCO3)CC1	-51.6%
O=C(COC(=O)CNC(=O)c1cccc(Br)c1)Nc1nnc(-c2ccccc2)o1	-0.546%
C[C@@H](CN1C2=NC[C@H](Cc3ccccc3)N2C[C@H]1Cc1ccc(O)cc1)NC(=O)CCC1CCCCC1	-71.2%
CN(Cc1ccccc1)CC(O)COc1ccc(CNCc2cc3ccccc3s2)cc1 (stereo not shown)	-25.7%
COc1ccc(CN(C)Cc2ccccc2)c(OC)c1OC	-16.9%
NC(=O)C1CCN(C2CC(=O)N(Cc3cccs3)C2=O)CC1 (stereo not shown)	0.931%
Cc1cc(CNC(=O)Cn2cc([N+](=O)[O-])cn2)c2ccccc2n1	-11.5%
COc1ccc(CNC(=O)CCc2ccc(S(=O)(=O)N3CCCCCC3)cc2)cc1	-54.9%
CC(=O)N(C)c1ccc(NC(=O)Nc2cccc3ccccc23)cc1	-2.88%
CC(C)(C)NS(=O)(=O)c1cc2c3c(c1)CCN3C(=O)CC2	17.4%

SMILES	hERG current change (%, negative = inhibition) at 10uM
COCC(=O)Nc1cccc(-c2ccc3nncn3n2)c1	9.97%
COCCn1c(SCC(=O)NC2CCCCC2)nc2c(c1=O)SCC2	-11.2%
COc1ccc(N(CC(O)Cn2cnc3ccccc32)S(=O)(=O)c2ccc(C)cc2)cc1 (stereo not shown)	-58%
CC(=O)Nc1ccc(S(=O)(=O)NCc2nnnn2-c2ccc(F)cc2)cc1	3.41%
CC1CCCN(C(=O)C2CCN(CCCc3ccccc3)CC2)C1.O=C(O)C(=O)O (stereo not shown)	-47.5%
O=C(CSc1ccc(Cl)cc1)N1CCN(c2c(Cl)cccc2[N+](=O)[O-])CC1	-17.2%
CC1(C)NC(=O)N(CC(O)CN(c2ccccc2)S(=O)(=O)c2ccccc2[N+](=O)[O-])C1=O (stereo not shown)	13.7%
OCC1(CCc2ccccc2)CCN(Cc2cc(F)ccc2-n2cccn2)CC1	-78.1%
CN1C(=O)/C(=C/c2ccc(C(F)(F)F)cc2)Sc2ccc(C(=O)N3CCN(c4ccccn4)CC3)cc21	5.11%
Cc1ccc(OCCCCn2ccnc2)c([N+](=O)[O-])c1	-51.5%
Nc1cccc(NP(=O)(c2ccccc2)c2ccccc2)c1	11.7%
COc1ccc(C(=O)NC(Nc2ccc(C)cc2)C(Cl)(Cl)Cl)cc1 (stereo not shown)	-0.867%
Cc1ccccc1CN1C(=O)[C@@H]2Cc3c([nH]c4ccccc34)C(C)(C)N2C1=O	19%
COc1ccc(C2=NOC(Cn3nc(C(=O)NCc4ccccc4OC)cc3-c3ccccc3)C2)cc1 (stereo not shown)	-16.2%
O=C(Nc1cccc(Cl)c1N1CCOCC1)c1ccco1	-8.08%
COC(=O)NCc1ccc(CNC(=O)OC)cc1	4.84%
Cc1cc(=O)oc2c3c(cc(OCC(=O)NCCCn4ccnc4)c12)OC(C)(C)CC3	-32.1%
O=[N+]([O-])c1ccc(OC/C=C2\Oc3ccc([N+](=O)[O-])cc3C2N2CCOCC2)cc1 (stereo not shown)	-71.7%
COc1ccccc1CCc1nnc(CCC(=O)NCCOc2cccnc2)o1	7.9%
O=C(CNC(=O)c1ccco1)OCc1ccc(Br)cc1	2.8%
Fc1ccc(-c2nnc(SCc3cccnc3)o2)cc1	-3.91%
Cc1cc(Nc2c(C#N)c(N)nn2C)ccc1F	6.99%
COc1cccc2c1C(CO)N1C(C#N)C3CC(C(=O)O)C(C1C2)N3C (stereo not shown)	12.3%
CCc1cc2cc(C(=O)N3CCN(Cc4ccccc4)CC3)sc2s1	-36.7%
O=C(Nc1ccc2c(c1)OCO2)C1CC(c2ccccc2Cl)=NO1 (stereo not shown)	-12.7%
OCCC1CN(CCCc2ccccc2)CCN1Cc1ccc(F)cc1 (stereo not shown)	-66.6%
